# Screening data deposited in PubChem BioAssay by National Center for Advancing Translational Sciences (NCATS).
# Rab9 prom act: activates the Rab9 promoter | AID 485297 | Huh7 Rab9 promoter-luciferase reporter, luminescence, 24 h | Potency, µM (top dose mostly 9.22 µM), inactives show top-dose activation, negative = inhibition, usual class: activators | 320,000 compounds, 2.8% hits; further: % of control where 0% means no effect; nearly all actives have a fitted effect of over 60% in size
#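 Quantitative HTS format; Huh7 Rab9-luciferase reporter cells (1500/well) receive compound 2 h post-plating, incubate 24 h at 37 °C, then get luciferase reagent for 10 min before luminescence reading.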
# FLuc modulator: inhibits or activates purified firefly luciferase, miR-21 counter-screen. purified FLuc, Km substrates, luminescence inhibition. 360,000 compounds, 6.9% hits. AID 588342. Potency, µM (doses to about 57.5 µM), for the others: at the top dose activity change, negative = inhibition, usual class: inhibitors. P08659;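 further: plate controls were vehicle for no effect and reference inhibitor for full effect; nearly all actives have a fitted effect of over 55% in size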
# Target sequence (P08659 whole entry, looked up): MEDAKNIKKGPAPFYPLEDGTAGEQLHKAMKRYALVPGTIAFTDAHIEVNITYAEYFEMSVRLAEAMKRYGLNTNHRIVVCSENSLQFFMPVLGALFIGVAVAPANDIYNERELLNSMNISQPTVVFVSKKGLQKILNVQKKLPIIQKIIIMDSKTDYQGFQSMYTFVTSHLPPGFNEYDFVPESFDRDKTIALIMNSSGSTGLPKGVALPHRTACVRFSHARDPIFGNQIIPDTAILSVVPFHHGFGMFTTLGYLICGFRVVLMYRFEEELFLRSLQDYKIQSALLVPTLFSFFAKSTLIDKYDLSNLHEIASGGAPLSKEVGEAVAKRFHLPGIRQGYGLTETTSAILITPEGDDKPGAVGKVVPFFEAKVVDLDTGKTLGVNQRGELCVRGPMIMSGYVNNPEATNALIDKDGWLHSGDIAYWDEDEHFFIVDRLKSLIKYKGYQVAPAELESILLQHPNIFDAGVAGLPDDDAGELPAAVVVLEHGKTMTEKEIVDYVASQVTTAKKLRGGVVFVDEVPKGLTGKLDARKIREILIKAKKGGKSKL
#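 Biochemical qHTS of compounds, final roughly 60 µM downward over six points, against 10 nM purified firefly luciferase using Km concentrations of substrates (10 uM D-luciferin, 10 uM ATP) in Tris acetate pH 7.5 buffer; luminescence output.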
# KinaseGlo FLuc: blocks Kinase-Glo luciferase, a counter-screen artifact; Potency, µM (series often up to 38.3 µM), inactives show top-dose activity change, negative = inhibition, actives largely listed as inhibitors; Kinase-Glo luciferase, ATP luminescence, 8 min; 200,000 compounds, 0.28% hits; Q27757; further: on the % scale 0 is the no-effect control and ±100 the full control effect; nearly all actives have a fitted effect of over 60% in size
#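 Compounds were added to a substrate mix at pH 7.2 (50 mM imidazole, 10 uM ATP, within the enzyme's linear range), followed by Kinase-Glo detection reagent; luminescence was measured after 8 minutes at ambient temperature.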
# SMN2 splice enh: SMN2 splice variant enhancement. Potency, µM (titrated, usually from 46.1 µM), without a hit: at the highest dose activity change, positive = activation, usual class: activators. AID 1458. HEK293 SMN2-luciferase splicing reporter, luminescence, 30-36 h. 210,000 compounds, 2.8% hits; further: % of control where 0% means no effect; nearly all actives have a fitted effect of over 55% in size
#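 HEK293 cells carry an SMN2 minigene-luciferase reporter in which exon 7 inclusion puts luciferase in frame. Cells were seeded at 2000 cells/well, attached for 10-12 hours, then exposed to compounds for 30-36 hours at 37C before ONE-Glo luminescence.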
# NPC1 promoter act: NPC1 promoter activation | Huh7 NPC1 promoter luciferase reporter, 24 h | 320,000 compounds, 2.4% hits | Potency, µM (top dose mostly 9.22 µM), inactives show at the top dose activation, hits mostly activators | AID 485313; further: % of control where 0% means no effect; nearly all actives have a fitted effect of over 60% in size
#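 Stable NPC1-promoter luciferase Huh7 line; cpd (DMSO) 24 h, 37 °C, 5% CO2; Amplite luciferase reagent 10 min RT; luminescence readout. qHTS format.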
# ELG1 genotoxic: genotoxicity induction in ELG1-luciferase HEK293T cells; Potency, µM (highest dose often 46 µM), for the others: at the top dose activity change, positive = activation, most hits filed as activators; 330,000 compounds, 1.3% hits; AID 504466; HEK293T ELG1-luciferase reporter, luminescence, 16 h; further: % of control where 0% means no effect; nearly all actives have a fitted effect of over 60% in size
#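 Reporter readout depends on ELG1 protein level, which increases with genetic stress. After 16 hr compound exposure at 37 °C, luciferase activity was quantified using ONE-Glo.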
# * hit, by the source's call; ? = inconclusive; nt = no result given; [ ] = another dose, or the depositor's remark. Compounds with a hit are over-represented: about 7.4% of the library has one in this group of screens. The call rests on the fitted dose curve; in most records, active means well fitted curve in the direction sought with a large enough effect; inconclusive means small, poorly fitted or top-dose-only effect, or another doubt; inactive means no such curve, though single readings can be large; an effect the other way counts as inactive or inconclusive. Potency means the concentration at half of the fitted maximal effect.
SMILES,Rab9 prom act,FLuc modulator,KinaseGlo FLuc,SMN2 splice enh,NPC1 promoter act,ELG1 genotoxic
Cc1ccc(Cl)cc1NC(=O)CN1C(=O)CCc2ccccc21,nt,-1%,nt,nt,nt,nt
COc1cccc(/C=C/c2ccc3cccc(O)c3n2)c1OC,?,2.7µM*,nt,nt,3.5µM*,18µM*
CCCCOc1ccccc1C(=O)N(Cc1cccc(F)c1)C1CCS(=O)(=O)C1 (configuration not stated),nt,-2%,nt,-5%,nt,nt
Cc1ccc(C(=O)Nc2cc3nn(-c4ccccc4)nc3cc2Cl)c(C)c1,nt,1%,nt,-2%,nt,nt
Cc1occc1C(=O)n1cnc2ccccc21,-3%,-2%,0%,?,0%,0%
Cc1ccc(S(=O)(=O)c2cnc(SCC(=O)Nc3ccc4c(c3)OCCO4)[nH]c2=O)cc1C,nt,11µM*,nt,-3%,nt,nt
Cc1ccc2oc(-c3ccc(NC(=O)CC(C)C)cc3)nc2c1,?,0.76µM*,-3%,?,0.28µM*,2.3µM*
COc1ccc(CCNC(=O)Cn2c(=O)c3cccn3c3ccc(F)cc32)c(OC)c1,nt,-15%,nt,nt,nt,nt
CCOc1ccccc1CNC(=O)CCC(=O)N1CCSc2ccccc21,nt,-9%,nt,nt,nt,nt
Cc1ccnc(NC(=O)c2cccc(S(=O)(=O)N3CCCc4ccccc43)c2)c1,0%,4.8µM*,nt,nt,0%,7.3µM*
O=c1c2sccc2nc(SCc2cc(=O)n3cc(Br)ccc3n2)n1Cc1ccccn1,4.5µM*,-1%,-1%,?,?,?
Cc1ccc(-n2cc(C(=O)OCc3ccc(Cl)cc3)c3ccccc3c2=O)cc1,nt,-3%,nt,nt,nt,nt
CC1=C(C(=O)Nc2ccccc2C)C(c2cccs2)n2nc(SCc3ccccc3)nc2N1 (configuration not stated),nt,2%,nt,4%,nt,nt
Cc1cc(=O)[nH]c(N/N=C/c2ccccc2C(F)(F)F)n1,3%,-3%,0%,-3%,-6%,5%
O=C(N/N=C/c1cc(Br)c(Br)o1)c1cccnc1,-6%,-12%,-2%,6%,-8%,6%
C/C(=N\O)c1ccc2c3c([nH]c2c1)CCCC3,?,11µM*,-1%,?,?,?
Cc1cc(OCC(=O)N(C)C2CCCCC2)cc(C)c1Cl,2%,?,6%,23%,12%,?
O=C(CCS(=O)(=O)c1ccccc1)Nc1nc2cc3c(cc2s1)OCCO3,19%,7.6µM*,nt,nt,18%,?
COc1ccc(CNC(=O)CCCc2cn(C)c3ccccc23)c(OC)c1,nt,-2%,nt,nt,nt,nt
Cc1ccc(S(=O)(=O)c2cnc(SCC(=O)Nc3ccc4c(c3)OCCO4)[nH]c2=O)cc1Cl,nt,11µM*,nt,nt,nt,nt
Cc1ccccc1CSc1nc2cccnc2n1Cc1ccc(C(=O)NCCc2cccs2)cc1,nt,5.4µM*,nt,nt,nt,nt
CC1(C)CC(=O)C(N=Nc2ccc3ncsc3c2)=C(O)C1,nt,19µM*,-3%,8%,nt,nt
CCOC(=O)c1cnc(-c2ccccc2)nc1N,2µM*,9.5µM*,?,7.1µM*,2.8µM*,3.3µM*
CCOC(=O)C1=C(CNCc2ccccc2)NC(=O)NC1c1ccc(C)cc1 (configuration not stated),nt,-8%,nt,-4%,nt,nt
C=C1c2ccccc2O[C@H](C(=O)OCC)C1OC (mixture of isomers),nt,nt,-3%[39.9 µM],nt,nt,nt
SMILES,Rab9 prom act,FLuc modulator,KinaseGlo FLuc,SMN2 splice enh,NPC1 promoter act,ELG1 genotoxic
COc1cccc([C@@H]2Oc3ccc(Br)cc3C[C@H]2OC(=O)Nc2ccc(OC(F)F)cc2)c1,nt,nt,-1%,0%,nt,nt
COc1ccc2cc3cc(C(=O)N4CCN(c5ccccn5)CC4)oc3nc2c1,0%,19µM*,nt,nt,-5%,-5%
CC(=Nc1cccc(O)c1)c1sc2ccccc2c1O,?,1.7µM*,-10%,18µM*,29%,1.6µM*
CCn1nc(C(=O)OCC(=O)c2cc(C)n(Cc3cccs3)c2C)c2ccccc2c1=O,-3%,3µM*,-2%,?,-1%,18µM*
COc1cc(/C=N/n2c(-c3ccc4c(c3)NC(=O)CO4)csc2=Nc2cccc(C)c2)ccc1O,-3%,?,2%,-12%,-2%,-12%
COc1ccc(-c2cc(C(F)(F)F)c(C#N)c(SCC(=O)Nc3ccc(F)cc3)n2)cc1,nt,-1%,nt,5%,nt,nt
Clc1ccccc1-c1ncc(-c2ccccc2)o1,2.8µM*,1.3µM*,nt,nt,2.5µM*,4.6µM*
CCc1ccc(/C=C2/SC(=S)N(CCC(=O)Nc3cccc(C(=O)O)c3)C2=O)cc1,25%,2.1µM*,nt,nt,?,?
CN=c1scc(C)n1/N=C/c1cc(Br)c(O)c(OC)c1,26%,17µM*,-2%,?,2%,2%
COc1cccc(CSc2nc3ccncc3n2CC(=O)Nc2ccc(OC)c(OC)c2OC)c1,nt,15µM*,nt,?,nt,nt
S=C(NCCc1ccccc1)NC1CCCCCC1,3.2µM*,11µM*,1%,13µM*,2.5µM*,8.2µM*
C/C(=N\NC(=O)c1csc(C)c1C)c1ccc(Cl)s1,?,?,-2%,-3%,?,?
CC(=O)c1c(C)oc2ccc(OCc3ccccc3)cc12,27%,17µM*,nt,nt,26%,12%
CC(=O)Nc1ccc2ccccc2c1,15%,?,18%,7%,21%,?
O=C(N/N=C/c1cc(Br)c(Br)o1)c1ccc2c(c1)OCCO2,2.5µM*,12µM*,nt,nt,?,5%
O=C(CCOc1ccccc1)Nc1nnc(-c2ccc3c(c2)OCCO3)o1,10%,11µM*,-1%,-24%,6%,-6%
CCC/C(=N\NC(=O)c1csc(C)c1C)c1cccs1,3.2µM*,4.8µM*,-9%,16µM*,?,10µM*
O=C(COc1ccc(Cl)cc1[N+](=O)[O-])N/N=C/c1cccs1,0%,?,4%,-3%,-2%,0%
NC(=O)c1ccccc1NC(=O)CN1CCCCCC1,0%,4%,nt,nt,18%,-6%
CCCCC(=O)OCc1nc2ccccc2s1,15%,21µM*,-4%,10%,-1%,9%
C/C(=C\C(=O)Nc1cc(C)on1)c1ccccc1,27%,12µM*,4%,?,29%,14%
CC(C)(C)C(=O)O/N=C(\N)COc1cccc(Cl)c1,-1%,17µM*,nt,nt,3%,8%
O=C(NCCOc1ccccc1)C1CCCCC1,3.2µM*,?,1%,20µM*,?,?
